# Test results as given in PubChem BioAssay (EPA / NIEHS).
# The source made the active and inactive calls. The calls were made as follows: active = hit-call score of the fitted dose curve at least 0.9, where 1 is the maximum; inactive = score below 0.9.
# Read-out: CYP2C8 (gene 1558)
# Assay: LTEA_HepaRG_CYP2C8: Life Technologies and Expression Analysis (LTEA) Assay for CYP2C8 using HepaRG (AID 2283483)
# Settings: mRNA level, 48 h; actives raise or lower the signal
# Protocol: LTEA_HepaRG is a cell based, multiplexed-readout assay that uses HepaRG, a human liver cell line, with measurements taken at 48 hours after chemical dosing on a 96-well plate.LTEA_HepaRG_CYP2C8 is one of 102 assay component(s) measured in the LTEA HepaRG cell culture assay. It is a marker of NR mediated metabolism.Data from the assay component LTEA_HepaRG_CYP2C8 was analyzed into 1 endpoint. This assay endpoint, LTEA_HepaRG_CYP2C8, was analyzed with bidirectional fitting relative to DMSO as the negative control and baseline of activity. Using a type of inducible reporter, measures of mRNA induction for gain or loss-of-signal activity can be used to understand regulation of transcription factor activity. To generalize the intended target to other relatable targets, this assay endpoint is annotated to the cyp intended target family, where the subfamily is xenobiotic metabolism.
# A total of 1060 chemcials from the ToxCast library were tested in eight-point concentration-response experiments. Cell culture and cytotoxicity assays were conducted at Thermo Fisher Scientific's Custom Services facility (Madison, WI). A single lot of human HepaRG cells (Thermo Fisher Scientific, Frederick, MD) was used for the cell culture experiments. 96-well format collagen type I coated plates of human HepaRG cells were prepared using established methods. Briefly, cryopreserved HepaRG cells were thawed, plated at a density of approximately 100,000 cells/well in HepaRG Thaw, Plate, and General Purpose media (HPRG770, Thermo Fisher Scientific), and incubated for 48 hours. 0.5% DMSO was selected as vehicle control to balance the requisite need of DMSO in HepaRG cultures to maintain differentiation (for example, baseline metabolism, proportions of hepatocytes vs. cholangiocytes), while enabling further hepatic receptor pathway activation (for example, PXR and CAR) in response to chemical exposure. 48 hours after plating, the culture medium was replaced with HepaRG Serum-Free Incudtion Media. Cells were exposed to each test chemical in duplicate and maintained in CO2 incubators for another 48 hours. Chemical plates were thawed to room temperature and 200x concentrations of treatment groups were prepared. 8-point conentration-reponse curves were made with the highest exposure at 100 uM, followed by half-log dilutions, all in 0.5% DMSO. Each test plate contained variouse controls, induction positive controls (1mM phenobarbital), cytotoxicity positive controls ([…] aflatoxin B1), vehicle controls (0.5% DMSO), and total lysis controls (0.5% DMSO). Cell morphology images were taken using an Essen IncuCyte FLR automated microscope, with six 96-well plates imaged in about 24 minutes. Images were captured and exported and JPEG files. Spent culture media was transfered to black-well plates for the LDH assay, and remaining media was sorted at -80 C for later use. Cells were treated with RLT buffer and frozen until shipped for gene expression analysis. Total RNA was isolated from the cell suspension in 75 uL of Buffer RLT (Qiagen, Germantown, MD 20874) by Quintiles/Expression Analysis (Durham, NC) using a custom isolation procedure. Total RNA from each plate well was transferred to a preamplification plate. Fluidigm's 96.96 Dynamic ArrayTM (Fluidigm, Amsterdam, the Netherlands) technology was used for gene expression analyses by quantitative reverse transcription polymerase chain reaction (qRT-PCR, performed by Quintiles/Expression Analysis, Durham, NC)89. Standard TaqManTM Assays (Applied Biosystems/ThermoFisher Scientific, Foster City, CA) were used to assess the expression of 93 genes selected based on their selectivity and sensitivity to important hepatic receptors known to be modulated by environmental chemicals; importance in human hepatocyte functionality; and hepatotoxicity. […]
SMILES,outcome,AC50
c1ccc(-c2ccccc2)cc1,inactive,
CC(C)C(=O)OCC(C)(C)C(OC(=O)C(C)C)C(C)C (stereo not given),inactive,
CCC(C)c1cc([N+](=O)[O-])cc([N+](=O)[O-])c1O (stereo not given),,2.6 µM (active)
Clc1ccc(C(c2ccccc2Cl)C(Cl)(Cl)Cl)cc1 (stereo not given),,0.794 µM (active)
Cc1ccccc1O,inactive,
CCOC(=O)C(O)(c1ccc(Cl)cc1)c1ccc(Cl)cc1,,21.6 µM (active)
Cc1ccccc1CO[C@@H]1C[C@@]2(C(C)C)CC[C@]1(C)O2,,50 µM (active)
Cc1cccc([N+](=O)[O-])c1,inactive,
CC1=C2C[C@H]3[C@@H](CC=C4C[C@@H](O)CC[C@@]43C)[C@@H]2CC[C@]12O[C@@H]1C[C@H](C)CN[C@H]1[C@H]2C,inactive,
O=NN(c1ccccc1)c1ccccc1,inactive,
CCCCCCOC(=O)c1ccccc1C(=O)OCCCCCC,inactive,
O=S(=O)(O)C(F)(F)C(F)(F)C(F)(F)C(F)(F)C(F)(F)C(F)(F)F,,50 µM (active)
CC#Cc1cc(C)nc(Nc2ccccc2)n1,,48 µM (active)
CCC(C)(c1ccc(O)cc1)c1ccc(O)cc1,inactive,
N#Cc1ccc(N(CC(N)=O)CC(F)(F)F)cc1C(F)(F)F,inactive,
Cc1cccc(C)c1N,inactive,
CCOCCOC(C)=O,inactive,
O=C(O)C(F)(F)C(F)(F)C(F)(F)C(F)(F)C(F)(F)C(F)(F)C(F)(F)C(F)(F)C(F)(F)F,,76.6 µM (active)
Cc1ccccc1[N+](=O)[O-],inactive,
COc1ccc(O)c(C(C)(C)C)c1,inactive,

SMILES,outcome,AC50
Cc1ccc(O)c(C)c1,inactive,
ClC(Cl)=C(c1ccc(Cl)cc1)c1ccc(Cl)cc1,,3.63 µM (active)
Oc1ccc(Cl)cc1Cl,inactive,
C=CC(=O)NCNC(=O)C=C,inactive,
Cc1cc(-c2ccc(N)c(C)c2)ccc1N,inactive,
Oc1ccc(C(c2ccc(O)cc2)(C(F)(F)F)C(F)(F)F)cc1,inactive,
O=C(NC(=O)c1cc(F)c(F)cc1Cl)Nc1cc(F)ccc1N1CCC(C(=O)O)CC1,inactive,
CN(C)CCO,inactive,
C=CC(N)=O,inactive,
CC(C)(O)C(=O)Nc1ccc([N+](=O)[O-])c(C(F)(F)F)c1,inactive,
C[C@]12CCC(=O)C=C1CC[C@@H]1[C@@H]2CC[C@@]2(C)[C@H]1CC[C@]2(C)O,inactive,
CO/C=C(/C(=O)OC)c1ccccc1COc1cccc(C(F)(F)F)n1,,8.74 µM (active)
Nc1ccc(-c2ccc(N)cc2)cc1,inactive,
Clc1ccc(Cl)cc1,inactive,
CC(C)(c1ccccc1)c1ccc(O)cc1,inactive,
ClC1=C(Cl)[C@]2(Cl)[C@@H]3[C@H]4C[C@H]([C@@H]5O[C@H]45)[C@@H]3[C@@]1(Cl)C2(Cl)Cl,inactive,
CCCCCCCCOC(=O)c1ccccc1C(=O)OCCCCCCCC,inactive,
Clc1ccc(C(Cl)(Cl)Cl)cc1,inactive,
CCC(C)(CC)c1cc(NC(=O)c2c(OC)cccc2OC)on1,,3.26 µM (active)
C1CC2OC2CC1C1CO1 (stereo not given),inactive,
